Laboratory results taken from PubChem BioAssay (NCATS).
Results filed as inconclusive are left out. Calls of active or inactive are those of the source. Unless noted, calls follow the shape of the dose curve; as a rule, active = well fitted curve in the direction sought with a large enough effect; inconclusive = small, poorly fitted or top-dose-only effect, or another doubt; inactive = no such curve, though single readings can be large; an effect the other way counts as inactive or inconclusive.

Tests used:
[1] = target: Cytochrome P450 1A2 (Homo sapiens) (UniProt P05177); assay: p450-cyp1a2 (AID 410; calls by dose curve; also: potency is read from the fitted curve at half-maximal effect)
Procedure, shortened: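 Read-out is luminescence from luciferin produced by CYP1A2 demethylation of Luciferin-ME (100uM, at Km). Detection reagent stopped the 60 min NADPH-dependent reaction; signals were normalized to 57 uM furafylline.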

[2] = S16 Schwann cell PMP22 intronic element beta-lactamase assay (AID 624044; calls by dose curve; also: nearly all actives have a fitted effect of over 15% in size)
Procedure, shortened: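 Beta-lactamase reporter under a PMP22 intronic regulatory element in stable S16 rat Schwann cells; 24 h compound exposure. 460 nm blue signal normalized between DMSO (0%) and potassium clavulanate, with 535 nm FRET tracking viability; curves classed by r2 and response.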

[3] = system: 7G8; assay: qHTS profiling for inhibitors of Plasmodium falciparum proliferation (AID 504749); also: nearly all actives have a fitted effect of over 60% in size; also: potency is read from the fitted curve at half-maximal effect; settings: P. falciparum in erythrocytes, SYBR Green DNA, 72 h; series mostly up to 12.8 µM
Procedure, shortened: (§1)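 SYBR Green fluorescence (ex 485 nm, em 535 nm) reports parasite DNA after 72 h compound exposure of infected red cells at 0.3% parasitemia, 2.5% hematocrit; signal normalized to 0.29 uM artemisinin and vehicle wells.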

[4] = system: AA1029; assay: as above; settings: P. falciparum in erythrocytes, SYBR Green DNA, 72 h; series mostly up to 12.8 µM
Procedure, shortened: as §1

[5] = system: ATS95; assay: as above; settings: P. falciparum in erythrocytes, SYBR Green DNA, 72 h; series mostly up to 12.8 µM
Procedure, shortened: as §1

[6] = system: CP194; assay: as above; settings: P. falciparum in erythrocytes, SYBR Green DNA, 72 h; series mostly up to 12.8 µM
Procedure, shortened: as §1

[7] = system: CP203; assay: as above; settings: P. falciparum in erythrocytes, SYBR Green DNA, 72 h; series mostly up to 12.8 µM
Procedure, shortened: as §1

[8] = system: CP265; assay: as above; settings: P. falciparum in erythrocytes, SYBR Green DNA, 72 h; series mostly up to 12.8 µM
Procedure, shortened: as §1

[9] = system: CP325; assay: as above; settings: P. falciparum in erythrocytes, SYBR Green DNA, 72 h; series mostly up to 12.8 µM
Procedure, shortened: as §1

[10] = system: CP335; assay: as above; settings: P. falciparum in erythrocytes, SYBR Green DNA, 72 h; series mostly up to 12.8 µM
Procedure, shortened: as §1

[11] = system: DFO2036; assay: as above; settings: P. falciparum in erythrocytes, SYBR Green DNA, 72 h; series mostly up to 12.8 µM
Procedure, shortened: as §1

[12] = system: P94_40; assay: as above; settings: P. falciparum in erythrocytes, SYBR Green DNA, 72 h; series mostly up to 12.8 µM
Procedure, shortened: as §1

[13] = system: TAB109; assay: as above; settings: P. falciparum in erythrocytes, SYBR Green DNA, 72 h; series mostly up to 12.8 µM
Procedure, shortened: as §1

[14] = target: Cytochrome P450 2C19 (Homo sapiens) (UniProt P33261); assay: qHTS Assay for Inhibitors and Substrates of Cytochrome P450 2C19 (AID 899); also: nearly all actives have a fitted effect of over 60% in size; also: potency is read from the fitted curve at half-maximal effect
Procedure, shortened: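 Signal comes from luciferase acting on luciferin released by CYP2C19-mediated hydroxylation of Luciferin-H EGE, 10uM (KM). Assay mix: 5nM enzyme, 50mM KPO4; 60 min at 37C with NADPH regeneration. Data normalized against 57uM ketoconazole.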

[15] = system: CP260; assay: qHTS profiling for inhibitors of Plasmodium falciparum proliferation (AID 504749); also: nearly all actives have a fitted effect of over 60% in size; also: potency is read from the fitted curve at half-maximal effect; settings: P. falciparum in erythrocytes, SYBR Green DNA, 72 h; series mostly up to 12.8 µM
Procedure, shortened: as §1

[16] = system: GB4; assay: as above; settings: P. falciparum in erythrocytes, SYBR Green DNA, 72 h; series mostly up to 12.8 µM
Procedure, shortened: as §1

[17] = target: Cytochrome P450 2C9 (Homo sapiens) (UniProt P11712); assay: qHTS Assay for Inhibitors and Substrates of Cytochrome P450 2C9 (AID 883); also: nearly all actives have a fitted effect of over 60% in size; also: potency is read from the fitted curve at half-maximal effect
Procedure, shortened: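 Signal: luciferase luminescence reporting luciferin produced by CYP2C9. Conditions: 10nM enzyme, Luciferin-H 100uM at KM, 25mM KPO4, 37C, 60 min NADPH-driven reaction. Reference: 57uM sulphaphenazole as 100% inhibition.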

[18] = target: Cytochrome P450 3A4 (Homo sapiens) (UniProt P08684); assay: qHTS Assay for Activators of Cytochrome P450 3A4 (AID 885); also: nearly all actives have a fitted effect of over 65% in size
Procedure, shortened: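 Activators are scored by enhanced luminescence from CYP3A4 conversion of luciferin-PPXE (25uM, equal to KM) to luciferin, after 60 min at RT with an NADPH-regenerating system.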

[19] = target: Cytochrome P450 2D6 (Homo sapiens) (UniProt P10635); assay: qHTS Assay for Inhibitors and Substrates of Cytochrome P450 2D6 (AID 891)
Procedure, shortened: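 Luminescent read-out of luciferin formed by 5 nM human CYP2D6 demethylating 30 uM Luciferin-ME EGE (Km level) over 60 min at room temperature after NADPH regeneration addition. Data normalized to full inhibition by 1.43 uM quinidine.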

[20] = target: Cytochrome P450 3A4 (Homo sapiens) (UniProt P08684); assay: qHTS Assay for Inhibitors and Substrates of Cytochrome P450 3A4 (AID 884); also: nearly all actives have a fitted effect of over 50% in size; also: potency is read from the fitted curve at half-maximal effect
Procedure, shortened: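 Luminescent readout of luciferin produced by CYP3A4 (20 nM) dealkylation of Luciferin-PPXE, 25 uM (its KM). NADPH-driven reaction ran 60 min at RT after 10 min compound preincubation; data scaled to 57 uM ketoconazole as 100% inhibition.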

Measured: Potency

Cytochrome P450 2C19 (Homo sapiens), sequence (P33261 whole entry, looked up): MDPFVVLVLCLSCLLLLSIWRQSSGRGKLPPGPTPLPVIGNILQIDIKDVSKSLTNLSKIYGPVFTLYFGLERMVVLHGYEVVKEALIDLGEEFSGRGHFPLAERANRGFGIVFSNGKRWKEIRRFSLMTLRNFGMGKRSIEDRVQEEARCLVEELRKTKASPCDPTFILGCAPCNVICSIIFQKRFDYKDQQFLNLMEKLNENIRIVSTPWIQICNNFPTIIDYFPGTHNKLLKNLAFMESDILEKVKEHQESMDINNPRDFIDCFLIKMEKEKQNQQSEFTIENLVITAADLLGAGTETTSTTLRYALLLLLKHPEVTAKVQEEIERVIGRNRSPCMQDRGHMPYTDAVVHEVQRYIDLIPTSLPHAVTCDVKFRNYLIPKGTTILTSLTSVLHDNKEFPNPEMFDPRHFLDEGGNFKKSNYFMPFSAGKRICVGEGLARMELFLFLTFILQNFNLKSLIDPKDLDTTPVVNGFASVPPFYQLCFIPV
Cytochrome P450 2D6 (Homo sapiens), sequence (P10635 whole entry, looked up): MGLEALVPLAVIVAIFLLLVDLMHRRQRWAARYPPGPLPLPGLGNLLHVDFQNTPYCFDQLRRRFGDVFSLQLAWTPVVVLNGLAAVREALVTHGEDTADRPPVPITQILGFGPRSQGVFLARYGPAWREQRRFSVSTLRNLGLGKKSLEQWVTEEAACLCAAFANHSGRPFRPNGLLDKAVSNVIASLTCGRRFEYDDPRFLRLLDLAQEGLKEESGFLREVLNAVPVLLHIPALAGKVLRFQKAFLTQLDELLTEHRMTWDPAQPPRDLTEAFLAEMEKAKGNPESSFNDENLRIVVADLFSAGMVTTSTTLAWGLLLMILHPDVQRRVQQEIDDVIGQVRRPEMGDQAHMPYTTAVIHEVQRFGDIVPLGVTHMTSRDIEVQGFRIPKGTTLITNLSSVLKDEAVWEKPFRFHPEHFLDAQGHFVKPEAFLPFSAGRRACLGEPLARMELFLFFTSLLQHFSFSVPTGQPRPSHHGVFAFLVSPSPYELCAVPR
Cytochrome P450 3A4 (Homo sapiens), sequence (P08684 whole entry, looked up): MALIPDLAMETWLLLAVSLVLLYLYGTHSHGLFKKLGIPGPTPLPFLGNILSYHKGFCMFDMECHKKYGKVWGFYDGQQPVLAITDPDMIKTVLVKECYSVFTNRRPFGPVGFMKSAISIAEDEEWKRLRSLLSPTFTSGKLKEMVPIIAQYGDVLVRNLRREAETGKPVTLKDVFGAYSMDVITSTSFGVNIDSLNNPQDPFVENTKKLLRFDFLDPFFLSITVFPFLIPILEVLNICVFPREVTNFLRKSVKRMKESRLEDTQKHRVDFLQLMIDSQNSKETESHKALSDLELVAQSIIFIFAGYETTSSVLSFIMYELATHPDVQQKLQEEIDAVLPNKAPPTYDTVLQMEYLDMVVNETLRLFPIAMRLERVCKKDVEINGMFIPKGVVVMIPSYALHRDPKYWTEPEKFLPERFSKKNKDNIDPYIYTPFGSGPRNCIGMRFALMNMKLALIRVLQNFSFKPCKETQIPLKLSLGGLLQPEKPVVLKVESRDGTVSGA
Cytochrome P450 2C9 (Homo sapiens), sequence (P11712 whole entry, looked up): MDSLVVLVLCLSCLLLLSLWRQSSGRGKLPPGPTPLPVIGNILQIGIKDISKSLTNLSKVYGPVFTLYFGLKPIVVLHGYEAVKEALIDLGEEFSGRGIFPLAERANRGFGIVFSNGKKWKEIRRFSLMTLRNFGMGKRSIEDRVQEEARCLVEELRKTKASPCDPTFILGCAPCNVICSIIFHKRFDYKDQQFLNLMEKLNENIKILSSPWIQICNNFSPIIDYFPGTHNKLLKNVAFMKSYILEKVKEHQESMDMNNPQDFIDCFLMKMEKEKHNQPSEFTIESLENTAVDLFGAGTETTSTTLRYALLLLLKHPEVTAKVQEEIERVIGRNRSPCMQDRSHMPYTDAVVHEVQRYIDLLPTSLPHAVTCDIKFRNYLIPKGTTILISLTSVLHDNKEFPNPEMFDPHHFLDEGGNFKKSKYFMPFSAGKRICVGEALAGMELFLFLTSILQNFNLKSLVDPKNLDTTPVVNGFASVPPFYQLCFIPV
Cytochrome P450 1A2 (Homo sapiens), sequence (P05177 whole entry, looked up): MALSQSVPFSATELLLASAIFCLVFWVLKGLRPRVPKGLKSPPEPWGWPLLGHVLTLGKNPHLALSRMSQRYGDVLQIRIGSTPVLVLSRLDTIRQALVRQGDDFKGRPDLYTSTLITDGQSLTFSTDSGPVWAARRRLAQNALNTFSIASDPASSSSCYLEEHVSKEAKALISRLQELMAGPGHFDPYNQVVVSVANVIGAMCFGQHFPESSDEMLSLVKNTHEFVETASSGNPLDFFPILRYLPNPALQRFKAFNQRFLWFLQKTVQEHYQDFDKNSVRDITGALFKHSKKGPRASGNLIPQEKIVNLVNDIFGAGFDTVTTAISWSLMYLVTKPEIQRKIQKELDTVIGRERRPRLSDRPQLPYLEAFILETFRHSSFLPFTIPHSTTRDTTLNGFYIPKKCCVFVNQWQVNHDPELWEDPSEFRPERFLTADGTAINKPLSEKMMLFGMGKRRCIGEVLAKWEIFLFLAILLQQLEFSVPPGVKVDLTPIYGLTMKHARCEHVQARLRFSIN

CN(C)CCOC(=O)[C@@H](c1ccccc1)C1(O)CCCC1
not listed: [14] | [15] | [16] | [17] | [18] | [19] | [20]
inactive: all other assays above

COC(=O)Nc1nc2ccc(SC(C)C)cc2[nH]1
active: [1] 0.501 µM

C[N+]1(C)C[C@@H](O)C[C@@H]1C(=O)[O-]
inactive: [1] | [14]

C[C@@H]1Cc2ccccc2N1NC(=O)c1ccc(Cl)c(S(N)=O)c1 (stereo partly drawn)
not listed: [3] | [9] | [11] | [14] | [17] | [18] | [19] | [20]
inactive: all other assays above

COCC(=O)Nc1c(I)c(C(=O)NC[C@@H](O)CO)c(I)c(C(=O)N(C)C[C@@H](O)CO)c1I
not listed: [14] | [17] | [18] | [19] | [20]
inactive: all other assays above

Clc1ccc(CC[C@H](Cn2ccnc2)Sc2c(Cl)cccc2Cl)cc1
active: [1] 3.98 µM | [17] 0.0126 µM | [19] 1.26 µM | [14] 0.0025 µM | [3] 0.891 µM | [6] 6.42 µM | [7] 6.42 µM | [16] 3.22 µM
inactive: [18] | [2]

CC(=O)N(C[C@@H](C)C(=O)O)c1c(I)cc(I)c(N)c1I
inactive: [1] | [17] | [2] | [3] | [4] | [5] | [15] | [8] | [10] | [12] | [13]

CN1CCC2(CC1)CCN(C(=O)c1ccncc1)CC2
inactive: [1]

c1ccc2c(c1)CCCc1cc(NCCN3CCOCC3)nnc1-2
inactive: [1] | [18]

C#C[C@@]1(OC(C)=O)CC[C@@H]2[C@@H]3CCC4=C[C@@H](OC(C)=O)CC[C@H]4[C@H]3CC[C@]21C
inactive: [1] | [20]

CCOC(=O)O[C@]1(C(=O)COC(=O)CC)CC[C@@H]2[C@@H]3CCC4=CC(=O)C=C[C@@]4(C)[C@H]3[C@H](O)C[C@]21C
not listed: [14] | [17] | [19] | [20]
inactive: all other assays above

CS(=O)(=O)Nc1cccc(-c2nc(Nc3ccccc3)c3ccccc3n2)c1
active: [1] 0.794 µM
inactive: [18]

CCN[C@@H]1CN(CCCOC)S(=O)(=O)c2sc(S(N)(=O)=O)cc21
not listed: [1] | [11] | [12] | [14] | [17] | [18] | [19] | [20]
inactive: all other assays above

CC[C@H](C)C(=O)O[C@@H]1C[C@H](C)C=C2C=C[C@H](C)[C@@H](CC[C@H]3C[C@@H](O)CC(=O)O3)[C@H]21
inactive: [1]

CO/N=C(\C(=O)N[C@@H]1C(=O)N2C(C(=O)O)=C(COC(N)=O)CS[C@@H]12)c1ccco1
inactive: [1]

CN1CCCN([C@@H](c2ccccc2)c2ccc(Cl)cc2)CC1
inactive: [1]
active: [19] 0.251 µM

COc1cc2nc(N3CCN(C(=O)[C@@H]4COc5ccccc5O4)CC3)nc(N)c2cc1OC
inactive: [1] | [2] | [8] | [9] | [11]
active: [3] 7.08 µM

CCC[C@@H]1O[C@@H]2C[C@@H]3[C@H]4CCC5=CC(=O)C=C[C@@]5(C)[C@H]4[C@H](O)C[C@@]3(C)[C@@]2(C(=O)CO)O1
inactive: [1] | [2]
active: [3] 4.47 µM | [4] 11.2 µM | [10] 10.7 µM | [12] 11.2 µM | [13] 7.94 µM

COc1ccc(CNc2ncncc2-c2ccccc2CN(C)C)c(OC)c1
active: [1] 15.8 µM | [20] 0.398 µM | [19] 2.51 µM

Cc1c(C)c2c(c(C)c1O)CC[C@@](C)(C(=O)O)O2
active: [1] 20 µM
inactive: [18]

CC(C)CC(=O)N[C@H](C(=O)N[C@H](C(=O)N[C@@H](CC(C)C)[C@H](O)CC(=O)N[C@@H](C)C(=O)N[C@@H](CC(C)C)[C@H](O)CC(=O)O)C(C)C)C(C)C
inactive: [1]

Cc1c(O)c(=O)n(-c2ccccc2)n1C
inactive: [1]

CN[C@H]1[C@H](O)[C@@H](O[C@@H]2[C@H](O)[C@@H](O[C@H]3OC(CN)=CC[C@H]3N)[C@@H](N)C[C@H]2N)OC[C@@]1(C)O
not listed: [1] | [14] | [17] | [18] | [19] | [20]
inactive: all other assays above

C[C@@]1(O)CCOC(=O)C1
inactive: [1] | [17] | [14]

CN(C)c1ccc(-c2nccc(NCc3ccccc3)n2)cc1
inactive: [18]
active: [1] 1.26 µM | [20] 7.94 µM | [19] 3.16 µM

CCOC(=O)C1=C(C)NC(C)=C(C(=O)OC)[C@@H]1c1cccc([N+](=O)[O-])c1
inactive: [18]
active: [1] 15.8 µM | [17] 0.316 µM | [14] 0.126 µM

CC(=O)[C@@H]1CC[C@@H]2[C@@H]3C[C@H](C)C4=CC(=O)CC[C@@]4(C)[C@H]3[C@H](O)C[C@]21C
active: [17] 0.398 µM
not listed: [3] | [12] | [14] | [19] | [20]
inactive: all other assays above
